Compound activity: PubChem BioAssay, National Center for Advancing Translational Sciences (NCATS)
An excerpt weighted towards active compounds, which were near 19% of everything screened.
HT1080 IDH1KD tx: qHTS for induction of synthetic lethality in tumor cells producing 2HG: qHTS for the HT-1080-IDH1KD cell line; HT-1080 IDH1 knockdown viability, ATP luminescence, 48 h; Potency, µM (titrated, usually from 46.1 µM), for the others: at the highest dose activity, negative = toxicity, most hits filed as cytotoxic; 2% of 360,000 active; AID 686971, 2013;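 also: potency is read from the fitted curve at half-maximal effect; 0% = DMSO wells and -100% = cell-free medium wells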
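% activity derives from luminescence (CellTiter-Glo), normalised to DMSO and no-cell wells. HT-1080-IDH1KD cells, 750/well, had 48 h compound exposure at 37 °C.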
IL1B secr inh: qHTS for Inhibitors of Inflammasome Signaling: IL-1-beta AlphaLISA Primary Screen | activity change, % at 57.5 µM | AID 743279, 2014 | THP-1 LPS/ATP IL-1B secretion, AlphaLISA, 16 h; hits give low values | 4.7% of 360,000 active; in the data active = activity change below about -50%; inconclusive = mostly about -30% to -49%
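THP-1 cells pretreated 1 hr with compounds (up to 57.5 uM final), then stimulated with LPS (250 ng/mL final) plus ATP (1.25 mM final); secreted IL-1B measured by AlphaLISA after 16 hr, decreased signal indicating inhibition.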
DT40 TDP1 CPT: qHTS for Inhibitors of human tyrosyl-DNA phosphodiesterase 1 (TDP1): qHTS in cells in presence of CPT; Potency, µM (doses to about 46.2 µM), for the others: at the top dose activity change, negative = growth inhibition, actives largely listed as inhibitors; chicken DT40 Tdp1-/-;hTDP1 cells + 20 nM CPT, ATP luminescence, 48 h; 12% of 420,000 active; also: potency is read from the fitted curve at half-maximal effect; nearly all actives have a fitted effect of over 55% in size
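Chicken DT40 Tdp1-/- cells stably complemented with human TDP1 were seeded at 400 cells/well in medium containing 20 nM camptothecin, exposed to pin-transferred compounds, and grown at 37 °C for at least 48 hr. Viability was read as ATP luminescence.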
TDP1 cell noCPT: qHTS for Inhibitors of human tyrosyl-DNA phosphodiesterase 1 (TDP1): qHTS in cells in absence of CPT; Potency, µM (series often up to 46.2 µM), inactives show at the top dose activity change, negative = growth inhibition, actives largely listed as inhibitors; 15% of 420,000 active; AID 686978, 2013; DT40 Tdp1-/- hTDP1 cells, no CPT, ATP luminescence, 48 h; also: potency is read from the fitted curve at half-maximal effect; nearly all actives have a fitted effect of over 55% in size
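Seeded 400 DT40-hTDP1 cells/well (vehicle DMSO, no 20 nM CPT); pinned compounds; ≥48 hr at 37 °C; CellTiter-Glo luminescence as viability measure.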
HT1080-NT tox: qHTS for induction of synthetic lethality in tumor cells producing 2HG: qHTS for the HT-1080-NT fibrosarcoma cell line | HT-1080-NT fibrosarcoma viability, CellTiter-Glo ATP luminescence, 48 h | Potency, µM (doses to about 46.1 µM), for the others: top-dose activity, negative = less viability, usual class: cytotoxic | 1.6% of 360,000 active | AID 686970, 2013;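 also: NT is the 2HG producing partner of a matched IDH1 knockdown line; potency is read from the fitted curve at half-maximal effect; 0% = DMSO-treated cells and -100% = media-only wells without cells; nearly all actives have a fitted effect of over 55% in size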
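Viability by CellTiter-Glo luminescence after 48 h compound exposure at 37C of HT-1080-NT cells (750/well, RPMI, 5% FBS). % activity scaled between DMSO wells and medium-only wells, then curve-fitted and categorized by curve class.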
* hit, by the source's call; ? = inconclusive; · = not tested or not shown; [ ] = another dose, or the depositor's remark. Unless noted, calls follow the shape of the dose curve; as a rule, active = well fitted curve in the direction sought with a large enough effect; inconclusive = small, poorly fitted or top-dose-only effect, or another doubt; inactive = no such curve, though single readings can be large; an effect the other way counts as inactive or inconclusive. Unless noted, % is scaled to controls: 0 for no effect and ±100 for the full control effect.

SMILES | HT1080 IDH1KD tx | IL1B secr inh | DT40 TDP1 CPT | TDP1 cell noCPT | HT1080-NT tox
COc1cccc(N(CC(=O)NCCSc2ccccn2)S(=O)(=O)c2ccccc2)c1 | -5.2% | -59.0* | -20.1% | ? | -0.7%
Cc1ccccc1NCC(=O)N/N=C\C=C\c1cccc([N+](=O)[O-])c1 | 10.1% | 0.0 | -10.8% | 2.2% | 6.9%
O=C(CC1CCCC1)Nc1nc2ccccc2[nH]1 | 6.6% | 0.0 | ? | 9.2µM* | 6.4%
O=C(NCCN1CCN(c2cccc(Cl)c2)CC1)c1ccc(CSc2nc3ccncc3[nH]2)cc1 | ? | -63.0* | ? | ? | ?
COc1cc(C(=O)OCC(=O)Nc2cccc(S(=O)(=O)N3CCCC3)c2)ccc1OCC(C)C | -18.8% | 13.5 | ? | ? | -3.3%
COC(=O)c1ccc(CN2CCOc3ccc(CN4CCC(O)(c5cccnc5)CC4)cc3C2)cc1 | · | · | -3.2%[9.04 µM] | ? | ·
CC(C)NC(=O)Nc1ccc2c(c1)C(=O)N([C@H](C)CO)C[C@H](C)[C@@H](CN(C)Cc1ccc(C(F)(F)F)cc1)OCCCC[C@H](C)O2 | -28.2% | ? | 20.6µM* | ? | 7.6%
O=C(CSc1nnc(Cc2ccccc2)o1)N1CCCc2ccccc21 | 10.0%[9.24 µM] | -12.8 | ? | -0.4% | -8.5%
COc1ccccc1CNC(=O)CCC1N=C2c3ccccc3N=C(SCC(=O)NCCc3ccc(OC)c(OC)c3)N2C1=O (stereo unspecified) | · | · | 18.4µM* | ? | ·
CCc1ccc(-n2c(C)nc3cc(C(=O)NCCc4ccccc4)ccc32)cc1 | · | · | 20.6µM* | ? | ·
O=C(CCl)NCCCCCCCCCNC(=O)CCl | 14.6µM* | -89.9* | 4.61µM* | 6.51µM* | 16.4µM*
CC(C(=O)Nc1ccccc1-c1ccccc1)N(C)Cc1nc2ccccc2c(=O)[nH]1 (stereo unspecified) | 23.1µM* | 18.1 | 13µM* | 20.6µM* | 23.1µM*
Cc1ccc(NC(=O)c2oc3ccc(S(=O)(=O)N(C)C4CCCCC4)cc3c2C)c(C)c1 | · | · | ? | 14.6µM* | ·
NC(COCc1ccccc1)c1csc(Nc2ccc(C(=O)c3ccccc3)cc2)n1 (stereo unspecified) | ? | -66.0* | 14.6µM* | ? | 18.4µM*
CC1CCCCC1NC(=O)CN1C(=O)CSc2cc(S(=O)(=O)N3CCCCCC3)ccc21 (stereo unspecified) | -5.7% | -25.1 | ? | 20.6µM* | -2.5%
O=C(CCC1CCCC1)NNC(=O)c1ccccc1O | -14.1% | 12.5 | ? | ? | -16.5%
Cc1ccc(SCCC(=O)Nc2ccc(OCc3ccccc3)cc2)cc1 | -3.7% | -15.4 | -18.9% | -21.5% | -3.9%
Cc1nc2cc(-c3ccccc3)[nH]n2c(=O)c1C | 9.5% | 2.4 | ? | ? | 5.6%
Cc1ccc(NC(=O)Nc2ccc(F)c(Cl)c2)cc1 | -4.4% | -28.8 | ? | 23.1µM* | 0.0%
CN(C)CCCNC(=S)Nc1ccc(Oc2ccccc2)cc1 | -8.6% | -18.1 | 4.5% | ? | -28.5%
CCCCN1CCc2c(c3ccccc3n2Cc2ccccc2)C1 | ? | -23.3 | 16.4µM* | 23.1µM* | ?
O=C(O)c1c2ccccc2cc2ccccc12 | · | · | 5.2% | -6.2% | ·
COc1ccc(OC)c(CCNC(=O)c2cc3cccc4c3n2CC(C)S4)c1 (stereo unspecified) | · | · | 5.8µM* | 5.17µM* | ·
CC(=O)Nc1cc(-c2ccc(F)cc2)cn2c(-c3ccc(F)c(Cl)c3)cnc12 | ? | -12.8 | ? | 23.1µM* | ?
C=CCNC(=O)COc1ccc(Oc2ccccc2)cc1 | -4.2% | -27.7 | 14.6µM* | 25.9µM* | -25.7%
SMILES | HT1080 IDH1KD tx | IL1B secr inh | DT40 TDP1 CPT | TDP1 cell noCPT | HT1080-NT tox
CNC(=O)NC(=O)C(C)OC(=O)c1c2c(nc3ccccc13)/C(=C/c1cccs1)CC2 (stereo unspecified) | -8.0% | -4.4 | 20.6µM* | 18.4µM* | -2.4%
CC(C)Cn1c(N)c(C(=O)COC(=O)c2ccccc2Cl)c(=O)n(C)c1=O | -0.5% | 0.5 | ? | ? | -15.4%
CCOc1ccc(S(=O)(=O)N2CCN(c3ccccc3F)CC2)c2cccnc12 | -10.6% | 0.0 | 20.6µM* | 16.4µM* | -2.4%
COc1ccc(/C=C2\SC(=O)N(CCNC(=O)C3CCN(S(=O)(=O)c4cccs4)CC3)C2=O)cc1 | 0.5% | 22.7 | ? | -26.6% | 3.0%
O=C(/C=C/c1ccc(Cl)cc1Cl)c1nc2ccccc2[nH]1 | ? | -4.7 | 11.6µM* | ? | ?
O=C(CSc1nc2ncc(Br)cc2[nH]1)c1ccc([N+](=O)[O-])cc1 | -20.5% | 0.0 | 18.4µM* | ? | -16.3%
CCN1CCN(C2=C(NS(=O)(=O)c3ccc(Br)cc3)C(=O)c3ccccc3C2=O)CC1 | -14.2% | 28.7 | 20.6µM* | 23.1µM* | -4.9%
O=C(Cn1cc[n+](Cc2ccccc2)c1)c1ccc([N+](=O)[O-])cc1 | -2.2% | -71.6* | 3.66µM* | 2.59µM* | ?
CC(C)C(=O)OCC(=O)[C@@]12O[C@H](C3CCCCC3)O[C@@H]1C[C@H]1[C@@H]3CCC4=CC(=O)C=C[C@]4(C)[C@H]3[C@@H](O)C[C@@]12C | · | · | -7.7% | -16.4% | ·
Cc1ccc(-c2nc(S(=O)(=O)c3ccc(C)cc3)c(SCC(=O)NC3CCCCC3)o2)cc1 | · | · | 6.1% | 0.3% | ·
CC(=O)N1c2ccc(S(=O)(=O)N(C)CC(=O)NCc3ccccc3)cc2CC1C (stereo unspecified) | -0.9% | 13.5 | -15.2% | 0.3% | 12.9%
C#CCOCCOCCOCCNc1nc(N2CCN(C(=O)CCCCCCCCCCNC(=O)Cn3cc(C[C@@H](C)O)nn3)CC2)nc(N2CCN(C(=O)CCCCCCCCCCNC(=O)[C@H](CCCCN)n3cc(CCCC(=O)O)nn3)CC2)n1 | 2.0% | ? | ? | 1.4% | 24.5%
Cc1ccn2c(Cc3ccccc3)c(-c3ccc(Br)cc3)nc2c1 | -13.8% | 45.6 | 20.6µM* | ? | -3.6%
O=C(NNC(=O)c1ccc(Br)cc1)c1ccncc1 | -1.6% | 10.8 | 0.8% | -7.4% | 3.2%
Cc1cc(C)c(S(=O)(=O)N2CCN(c3ccccn3)CC2)c(C)c1 | -16.8% | ? | 17.0% | -0.8% | -13.9%
CCOC(=O)c1ccccc1NC(=O)c1sc2ncn(CC)c(=O)c2c1C | · | · | -1.6% | -15.6% | ·
